The record followed here is PubChem BioAssay AID624126 (The Scripps Research Institute Molecular Screening Center, 2012).

Molecules are shown by their SMILES. Among all 360,000 compounds or so, about 1,400 (0.39%) were called active. Many of the other results were omitted from the sample, so actives are more common in it than they were. Unmarked numbers belong to inactive results.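 The calls were made as follows: active = activation above its plate's cutoff, the mean activation of sample wells plus 3 SD; inactive = the rest.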

Chain of Muscarinic acetylcholine receptor M4 (Homo sapiens) (P08173 whole entry, looked up): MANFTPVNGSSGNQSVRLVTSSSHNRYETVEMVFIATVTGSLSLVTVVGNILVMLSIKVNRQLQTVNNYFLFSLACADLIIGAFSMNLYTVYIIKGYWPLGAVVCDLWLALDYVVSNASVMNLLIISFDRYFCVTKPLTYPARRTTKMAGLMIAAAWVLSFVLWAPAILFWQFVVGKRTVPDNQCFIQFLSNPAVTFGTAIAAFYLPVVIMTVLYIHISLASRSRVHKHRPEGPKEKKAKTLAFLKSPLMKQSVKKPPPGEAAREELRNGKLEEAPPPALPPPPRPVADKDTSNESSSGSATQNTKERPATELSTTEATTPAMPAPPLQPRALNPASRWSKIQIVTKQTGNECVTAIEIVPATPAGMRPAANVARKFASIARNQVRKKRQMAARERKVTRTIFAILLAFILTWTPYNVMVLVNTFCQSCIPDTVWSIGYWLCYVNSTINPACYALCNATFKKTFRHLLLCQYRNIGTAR

The test addresses Muscarinic acetylcholine receptor M4 (Homo sapiens) (UniProt P08173). Briefly: CHRM4 PAMs potentiating acetylcholine calcium signal – CHO-K1 cells, Fluo-8 calcium fluorescence, primary screen (AID 624126). The conditions noted are these: CHO-K1 hM4/Gqi5, Fluo-8 calcium fluorescence, ACh EC20; at 3 µM; hits give high values; 0% = ACh EC20, 100% = maximal ACh.
For `Cc1nnc(SC(C(=O)Nc2cc(Cl)cc(Cl)c2)c2ccccc2)[nH]c1=O` (configuration not stated), the activation was -2.22%.

Take `Cc1cc(Br)cn2c(Cc3ccsc3)c(-c3ccc(C#N)cc3)nc12`: the activation is -5.22%.

Turning to `CN(C(=O)COC(=O)c1cc(-c2ccco2)nc2ccccc12)C1CCS(=O)(=O)C1` (configuration not stated), the activation was -1.7%.

As to `O=C(NCc1ccc2c(c1)OCO2)c1c(-c2ccsc2)sc2ccccc12`, the activation was -3.52%.

For `Cc1ccc(SCC2=NNC(=O)C2)cc1`, the activation was -0.52%.

Take `COCc1c(C(=O)OCc2c(C)noc2C)oc2ccccc12`: the activation was -3.78%.

On to `CCN1CCN(CC(=O)Nc2sc3c(c2C#N)CCC3)CC1`, for which the activation is 17.1% (active).

In the case of `Cc1ccc(C(c2sc3nc(C)nn3c2O)N2CCN(c3ccccc3)CC2)cc1` (configuration not stated), the activation is 4.41%.

For the compound `COc1ccc(NC(=O)C(C)SCc2ccccc2)cc1` (configuration not stated), the activation was 0.44%.

On to `CCOC(=O)c1sc(/N=C/Nc2nc(C)c(C(=O)OCC)s2)nc1C`, for which the activation was 39% (active).

Regarding `CCN1C(=O)c2cccc3c(S(=O)(=O)Nc4ccccc4O)ccc1c23`, the activation was 17.5% (active).

With `Cc1ccccc1C(=O)NNC(=O)CN1C(=O)c2ccccc2C1=O`, the activation is 9.49%.

For `O=C(Nc1ccc2c(c1)OCCO2)C(C1CC1)N1CCC(Cc2ccccc2)CC1` (configuration not stated), the activation was -15.2%.

Consider `CCOc1ccc2[nH]c(=O)c(C(c3nnnn3CCOC)N3CCOCC3)cc2c1` (configuration not stated), for which the activation was 33.2% (active).

As for `CC(C)(C)C(=O)Nc1ccc(-c2cn3cccnc3n2)cc1`, the activation is 1.07%.

Regarding `COCCn1c(SCC(=O)Nc2ccc3c(c2)CCC3)nc2ccccc2c1=O`, the activation was -0.72%.

Turning to `Cc1ccc(C(=O)NCC(=O)NCc2cc(=O)n(C)c(=O)n2C)cc1`, the activation is -0.97%.

On to `O=C(Nc1c(Cl)cccc1Cl)C1CCC1`, for which the activation was 11.8%.

`O=C1c2cccc3cccc(c23)C(=O)N1c1cccc(O)c1`: the activation is -10.1%.

As to `CCCCCCn1cc(C(=O)O)c(=O)c2cc(F)c(N3CCCCC3)cc21`, the activation is -1.05%.

As for `Cc1cc(C)cc(C(=O)NC(=S)Nc2ccc3[nH]c(=O)[nH]c3c2)c1`, the activation was 5.23%.

Take `C/C(CC(=O)Nc1ccc(C)cc1C)=N\NC(=O)C(C)C`: the activation was 2.54%.

With `Cc1[nH]c2c(C(=O)N3CCCC(CCC(=O)NCc4ccccc4F)C3)cccc2c1C` (configuration not stated), the activation is -3.21%.

Take `C=CCOc1ccc(/C=N/n2cncn2)cc1OC`: the activation was 8.05%.

`CCOCCCn1c(SCC(=O)Nc2cc(OC)ccc2OC)nc2ccccc2c1=O`: the activation is -0.05%.

With `O=C(c1cnccn1)N1CCN(S(=O)(=O)c2cccc(Cl)c2)CC1`, the activation is 1.28%.

In the case of `CN1CCN(S(=O)(=O)c2cccc(C(=O)Nc3cccc(S(N)(=O)=O)c3)c2)CC1`, the activation is -0.95%.

In the case of `CC(=O)NCC(=O)N(C)C(C(=O)Nc1ccc2c(c1)OCCO2)c1ccccc1` (configuration not stated), the activation is 16.8% (active).

Consider `COC(=O)c1c(NC(=O)COc2ccc(Cl)cc2Cl)sc2c1CC(C)(C)NC2(C)C`, for which the activation is 14.6%.

`N/C(=N\OC(=O)CCc1ccccc1)c1cccnc1`: the activation was 24.5% (active).

Take `COCCn1c(SCC(=O)Nc2ccc(F)cc2F)nc2c(c1=O)SCC2`: the activation is 0.05%.

Regarding `CCN(CC)S(=O)(=O)c1ccc(NC(=O)c2cccnc2Cl)c(NC(=O)c2cccnc2Cl)c1`, the activation is 2.53%.

As to `O=C1CCCCC1Sc1ccc(Cl)cc1[N+](=O)[O-]` (configuration not stated), the activation was -0.97%.

With `CNCC(O)CN1CCN(c2ccccc2OC)CC1` (configuration not stated), the activation was 19.7% (active).

In the case of `COCCn1c(SCC(=O)Nc2ccccc2F)nc2c(c1=O)SCC2`, the activation was 1.76%.

As for `O=C(NCCNc1ccccc1[N+](=O)[O-])c1ccccc1F`, the activation is -0.9%.

For the compound `CC(C)NC(=O)C(=O)N/N=C/c1ccco1`, the activation is 23.7% (active).

On to `Cc1ccccc1OCC(=O)N(Cc1cccc(F)c1)C1CCS(=O)(=O)C1` (configuration not stated), for which the activation was 0.66%.

On to `CC1(C(=O)NCc2ccc3c(c2)OCO3)CCN1C(=O)Cc1cccs1` (configuration not stated), for which the activation was 3.27%.

For `O=C(C(NS(=O)(=O)c1cccc2nsnc12)c1ccccc1)N1CCN(c2ccccn2)CC1` (configuration not stated), the activation was -11.9%.

As to `COC(=O)c1ccc(OC(=O)c2nn(C)cc2Cl)c(OC)c1`, the activation is 22% (active).

Regarding `CCCc1cc(=O)[nH]c(SCC(=O)N2C(C)CCCC2C)n1` (configuration not stated), the activation is 2.48%.

`Cc1cccc2cc3c(N)c(C(=O)N4CCCc5ccccc54)sc3nc12`: the activation was -7.18%.

As for `O=C(OCC(=O)N(CCc1ccccc1)Cc1ccccc1)c1ccccc1[N+](=O)[O-]`, the activation is -11%.

With `COc1cccc(NC(=O)Cn2c3ccccc3c3nc4n(c(=O)c32)CCS4)c1`, the activation is 7.32%.

As to `O=C1OCC2=C1C(c1ccccc1)CC(=O)N2c1cccc(F)c1` (configuration not stated), the activation is 11.7%.

For `CC(C)(C)N1CC(c2nc3ccccc3n2Cc2ccc(F)cc2)CC1=O` (configuration not stated), the activation was -1.38%.

Take `CCCc1cc(=O)[nH]c(SCC(=O)N2CCN(S(=O)(=O)c3ccc(C)cc3C)CC2)n1`: the activation is -1.77%.

For `COCCNc1ncnc2c1ncn2[C@H]1CN(Cc2ccc(OC)cc2)C[C@@H](CO)O1`, the activation is 16.3% (active).

Consider `O=C(O)C1CCCN1S(=O)(=O)c1ccc2c(c1)CCC2` (configuration not stated), for which the activation is -5.21%.

On to `Cc1ccccc1NC(=O)CCOc1ccccc1`, for which the activation is 15.2% (active).

Consider `O=C(CN1CCCC1)Nc1sc2c(c1C(=O)Nc1ccccc1)CCCC2`, for which the activation is 0.04%.

Regarding `CCCCNC(=O)c1cn(CC)c2cc(N3CCN(C(=O)c4ccco4)CC3)c(F)cc2c1=O`, the activation is 18% (active).

With `Cc1cccc(C(C)C)c1NC(=O)COC(=O)C1CC(=O)N(Cc2ccccc2)C1` (configuration not stated), the activation is 1.78%.

`Cc1cccc(OCCC(=O)Nc2ccccc2C(N)=O)c1`: the activation was 0.92%.

For `COc1ccc(-c2ccc3c(c2)C2CC3CCN2CCC#N)cc1` (configuration not stated), the activation is -4.51%.

For `COC(=O)c1ccccc1NC(=O)Cn1nc(C(F)(F)F)c2c1CCC2`, the activation is -1.81%.

With `Cc1ccc(S(=O)(=O)CCC(=O)OCc2ccccc2)cc1`, the activation was 1.2%.

`CCOc1ccc(NS(=O)(=O)c2ccc(C(=O)NCC3CCCO3)cc2)cc1` (configuration not stated): the activation is -2.16%.

For `Cc1cc(=O)oc2c(C)c(OCC(=O)NCCN3CCOCC3)ccc12`, the activation is -1.9%.

For the compound `O=[N+]([O-])c1ccc2[nH]c3c(c2c1)CCCC3O` (configuration not stated), the activation was 6.6%.

On to `COCCNc1nnc(SCC(=O)NNC(=O)c2ccco2)s1`, for which the activation was 2.78%.

As for `C=CCC1(CC=C)CCCN1C(=O)CC1C(=O)NCCN1Cc1ccccc1OC` (configuration not stated), the activation is 9.2%.

Regarding `CCOC(=O)CNC(=O)CSc1ccc2nnc(-c3cccnc3)n2n1`, the activation is -1.25%.

For the compound `CC(C)(C)CC(=O)Nc1nnc(SCC(=O)NCc2cccs2)s1`, the activation was -0.98%.

For `O=C(CN1C(=O)S/C(=C\c2ccccc2F)C1=O)NCCCn1ccnc1`, the activation was 17.2% (active).

As to `Cc1c(C(=O)c2cccc([N+](=O)[O-])c2)c2ccccn2c1CCC#N`, the activation is -5.93%.

Take `Cc1ccc(C)c(NC(=O)NNC(=O)c2ccc3ccccc3c2O)c1`: the activation was 12.9%.

As to `C[n+]1cccc(C(=O)O)c1`, the activation was -3.7%.

In the case of `Cc1cccc(N(C(=O)c2ccc(CN3CCOCC3)o2)C(C(=O)NC2CCCCC2)c2ccc(F)cc2)c1` (configuration not stated), the activation is 15.7% (active).

As to `CCNC(=O)CCc1nc(-c2ccc(C(C)(C)C)cc2)no1`, the activation is 1.74%.

On to `Cc1nc(N)sc1-c1ccccc1`, for which the activation is 16.2% (active).

As for `O=C(Cc1ccc(S(=O)(=O)N2CCOCC2)s1)Nc1ccc(Br)c(C(F)(F)F)c1`, the activation was -10.2%.

As for `COc1ccc(CCNC(=O)COC(=O)c2ncc(Cl)c(Cl)c2Cl)cc1OC`, the activation was 0.15%.

Consider `CC(C)Oc1ccccc1C(=O)NC(CO)C(=O)O` (configuration not stated), for which the activation was 7.23%.

Take `CCc1ccccc1NC(=O)CCOc1ccccc1`: the activation is -7.57%.

As to `O=C(c1[nH]ncc1-c1ccc(Cl)cc1)C1CO1` (configuration not stated), the activation is -6.34%.

On to `Cc1noc(C)c1NC(=O)N(C)C[C@@H]1Oc2cc(Br)ccc2S(=O)(=O)N([C@@H](C)CO)C[C@H]1C`, for which the activation is 3.07%.

Turning to `COc1ccc(N2CC(C(=O)N[C@@H](C)C(=O)N3CCCCC3)CC2=O)cc1` (some centres not stated), the activation was -1.42%.

For the compound `CN=C(NC#N)NCCSCc1nc[nH]c1C`, the activation is -5.15%.

For `Cc1cc(OC(C)C(=O)Nc2ccc(S(=O)(=O)Nc3onc(C)c3C)cc2)cc(C)c1Cl` (configuration not stated), the activation is -0.5%.

Turning to `COC(=O)c1ccc(COC(=O)c2cnc(Cl)c(Cl)c2)cc1`, the activation was 1.26%.

Consider `O=C(Nc1ccc(C2CC2(Cl)Cl)cc1)c1cccc([N+](=O)[O-])c1` (configuration not stated), for which the activation was -15.5%.

Regarding `Cc1cc(C)c(OCCN2CC(C)OC(C)C2)c(Br)c1` (configuration not stated), the activation was 20.4% (active).

For the compound `COc1ccc(CSc2nnnn2-c2ccc(O)cc2)cc1F`, the activation was -3.48%.

Consider `O=C(CSc1nnnn1-c1ccccc1)NCc1ccco1`, for which the activation was -4.53%.

Turning to `O=C(CCc1nc(-c2ccccc2)no1)Nc1cccc(C(=O)NC2CC2)c1`, the activation is 10.1%.

With `CN(CC(=O)NCCc1ccc(F)cc1)CC(=O)Nc1ccc(F)c(F)c1F`, the activation was 21.1% (active).

As to `COc1ccccc1CN1CCCC(N2CCN(c3ccc(F)cc3)CC2)C1` (configuration not stated), the activation was -7.29%.

For the compound `O=C(NCc1cccnc1)C12CC3CC(CC(C3)C1)C2`, the activation is -4.11%.

Regarding `CCOc1ncccc1C(=O)Nc1ccc2c(c1)OCCO2`, the activation was -0.95%.

For the compound `O=C1CSc2ccc(S(=O)(=O)NCc3ccccc3)cc2N1`, the activation was 0.62%.
